In the library only some 3.8% were active in any assay of this set; here they are far more common.
Nrf2 block – blocks Nrf2 signaling; Potency, µM (highest dose often 46 µM), for inactives: at the top dose activity change, negative = inhibition, actives largely listed as inhibitors; A549 ARE-Fluc reporter, luciferase luminescence, 18-24 h; hit rate 2.1% among 360,000; AID 504444; note: % is set by controls: 0 for no effect and ±100 for the full control effect; nearly all actives have a fitted effect of over 60% in size
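Cells were seeded and rested 2 h, then exposed to compounds for 18-24 h. CellTiter-Fluor was read first as a viability measure. BugLite was added 15 min before the final luminescent read of ARE-luciferase activity in A549 cells.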
ELG1 repair inh – blocks ELG1-dependent DNA repair in HEK293T cells | Potency, µM (titrated, usually from 46.1 µM), for the others: at the highest dose activity change, negative = inhibition, actives largely listed as inhibitors | AID 504467 | HEK293T ELG1-luciferase reporter, luminescence, 16 h; DNA damage induced by 5-fluorouridine | hit rate 2.3% among 330,000; note: % is set by controls: 0 for no effect and ±100 for the full control effect; nearly all actives have a fitted effect of over 55% in size
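Cells (2,000 per well) received 5-fluorouridine plus test compound or DMSO and were incubated 16 hr at 37 °C, 5% CO2. Luciferase activity was read by luminescence 30 min after ONE-Glo addition; signal suppression marked inhibition of damage-induced ELG1 function.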
IDH1 R132H inh – human IDH1 R132H inhibition; IDH1-R132H enzyme, NADPH consumption, diaphorase/resazurin fluorescence; Potency, µM (highest dose often 76.6 µM), for the others: top-dose activity change, negative = inhibition, usual class: inhibitors; hit rate 0.093% among 390,000; note: % is set by controls: 0 for no effect and ±100 for the full control effect; nearly all actives have a fitted effect of over 65% in size
Target sequence (O75874 whole entry R132H, stated change not applied): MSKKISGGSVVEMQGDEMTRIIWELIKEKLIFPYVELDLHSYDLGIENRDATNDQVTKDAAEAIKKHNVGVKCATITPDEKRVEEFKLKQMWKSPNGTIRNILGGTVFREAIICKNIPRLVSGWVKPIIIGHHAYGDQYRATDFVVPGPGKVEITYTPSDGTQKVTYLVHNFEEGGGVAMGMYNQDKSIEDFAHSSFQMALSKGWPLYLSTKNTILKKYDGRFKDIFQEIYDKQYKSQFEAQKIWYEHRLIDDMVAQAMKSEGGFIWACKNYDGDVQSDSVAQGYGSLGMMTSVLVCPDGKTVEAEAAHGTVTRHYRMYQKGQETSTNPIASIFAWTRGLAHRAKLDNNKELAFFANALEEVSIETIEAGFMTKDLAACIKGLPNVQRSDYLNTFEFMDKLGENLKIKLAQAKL
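IDH1-R132H (0.5 ug/mL dispensed) in pH 7.5 Tris buffer was preincubated 30 min with compound, then given a substrate mix of 0.016 mM NADPH and 2 mM alpha-KG for 80 min at room temperature; remaining NADPH was read by diaphorase/resazurin fluorescence.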
Nrf2 activator – activates Nrf2 signaling; Potency, µM (highest dose often 46.1 µM), inactives show at the top dose activation, most hits filed as activators; hit rate 0.31% among 410,000; AREc32 ARE-luciferase reporter (MCF7-derived line), luminescence, 24 h; AID 624171; note: % of control where 0% means no effect; nearly all actives have a fitted effect of over 65% in size
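Steps: seed AREc32_Fluc cells (1000/well, 5% FBS OPTI-MEM); incubate overnight at 37 deg C; add 23 nL compound; incubate 24 hr; add Steady-Glo; hold 30 min RT; read luminescence.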
A549 tox – counter-screen for Nrf2 inhibitors: cytotoxicity in A549 cells; Potency, µM (titrated, usually from 46 µM), inactives show at the highest dose activity change, negative = cytotoxicity, usual class: inhibitors; A549 ARE-Fluc cells, CellTiter-Fluor viability, 18-24 h; hit rate 0.16% among 390,000; note: % is set by controls: 0 for no effect and ±100 for the full control effect
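A549 ARE-Fluc cells in 5% FBS OPTI-MEM, 5000 cells/well, rested 2 h then exposed to compounds in concentration-response for 18-24 h at 37 °C. Viability by CellTiter-Fluor fluorescence (Ex 405/Em 525) after 30 min; luciferase luminescence (BugLite, 15 min, RT) read afterwards.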
* hit, by the source's call; [ ] = dose if it differs, or a comment. Calls come from the whole dose curve; as a rule, active = well fitted curve in the direction sought with a large enough effect; inconclusive = small, poorly fitted or top-dose-only effect, or another doubt; inactive = no such curve, though single readings can be large; an effect the other way counts as inactive or inconclusive. Potency is the fitted concentration of half-maximal effect.

Results for Cc1ccccc1OCC(=O)Nc1ccc(Cc2ccncc2)cc1 ?
Nrf2 block: 13µM*; ELG1 repair inh: inconclusive; IDH1 R132H inh: 17%; Nrf2 activator: 0%; A549 tox: 5%

Results for O=C1Nc2ccccc2Nc2ccc([N+](=O)[O-])cc21 ?
Nrf2 block: 10µM*; ELG1 repair inh: -6%; IDH1 R132H inh: 10%; Nrf2 activator: 3%; A549 tox: -14%

How did N#Cc1ccc(C(=O)NCC(=O)OC(C(=O)Nc2cc(C(F)(F)F)ccc2Cl)c2ccccc2)cc1 (stereo not drawn) do in these assays?
Nrf2 block: 9%; A549 tox: 17%

What do the screens show for `CCC(=O)N1c2ccc(S(=O)(=O)NCc3ccc(F)cc3)cc2CC1C` (stereo not drawn)?
Nrf2 block: inconclusive; IDH1 R132H inh: 2%; Nrf2 activator: 2%; A549 tox: -1%

What do the screens show for `COc1cc(SC)ccc1C(=O)Nc1ccccn1`?
Nrf2 block: inconclusive; ELG1 repair inh: inconclusive; IDH1 R132H inh: 11%; Nrf2 activator: 13µM*; A549 tox: -10%

Results for COc1ccc(S(=O)(=O)Nc2cc(C(=O)NC3CCCCCC3)ccc2N2CCOCC2)cc1 ?
Nrf2 block: 18µM*; ELG1 repair inh: -10%; IDH1 R132H inh: 3%; Nrf2 activator: 3%; A549 tox: 1%[1.84 µM]

What do the screens show for `CCOc1ccccc1NC(=O)c1cc2cc(C)ccc2n1C`?
Nrf2 block: 5%; IDH1 R132H inh: 16%; Nrf2 activator: 6%; A549 tox: -4%

How did Cc1cccc(C)c1-n1nnnc1C1c2ccccc2C(=O)N1CCc1ccc(O)cc1 (stereo not drawn) do in these assays?
Nrf2 activator: 3%

How did O=C1/C(=C/c2cccs2)COc2ccccc21 do in these assays?
Nrf2 block: 34%; ELG1 repair inh: inconclusive; IDH1 R132H inh: 4%; Nrf2 activator: inconclusive; A549 tox: 0%

How did CCOC(=O)c1cc(-c2ccc(OC)cc2)nc2c1c(C)nn2CCC#N do in these assays?
Nrf2 block: inconclusive; ELG1 repair inh: 3.7µM*; IDH1 R132H inh: -1%; Nrf2 activator: -1%; A549 tox: -6%

Results for O=C(NC1CCCCC1)C(c1cccnc1)N(C(=O)CCl)c1ccc(F)cc1 (stereo not drawn) ?
Nrf2 block: 18µM*; ELG1 repair inh: 21µM*; IDH1 R132H inh: -1%; Nrf2 activator: inconclusive; A549 tox: -21%

What do the screens show for `COc1cc(OC)cc(C(=O)Nc2ccc(NC(=O)c3ccco3)c(Cl)c2)c1`?
Nrf2 block: 26µM*; ELG1 repair inh: -9%; IDH1 R132H inh: 19%; Nrf2 activator: 0%; A549 tox: inconclusive

Results for Cn1c(CN2CCCCC2)nc2cc(NC(=O)c3ccc(F)cc3)ccc21 ?
Nrf2 block: 12µM*; ELG1 repair inh: inconclusive; IDH1 R132H inh: 1%; Nrf2 activator: 3%; A549 tox: -21%

How did Brc1ccc(N/N=C(/N=Nc2nn[nH]n2)c2ccccc2)cc1 do in these assays?
Nrf2 block: 10µM*; ELG1 repair inh: inconclusive; IDH1 R132H inh: 0%; Nrf2 activator: -1%; A549 tox: inconclusive

Results for Cc1ccc(Cl)cc1N1CCN(C(=O)C2CCN(S(=O)(=O)c3cccnc3)CC2)CC1 ?
Nrf2 block: inconclusive; ELG1 repair inh: 0%; IDH1 R132H inh: 0%; Nrf2 activator: 4%; A549 tox: -1%

How did C=CCn1c(-c2ccc(OC)cc2)nc2nc3ccccc3nc21 do in these assays?
Nrf2 block: 18%; ELG1 repair inh: 0%; IDH1 R132H inh: 0%; Nrf2 activator: 0%; A549 tox: -5%

How did COc1ccc(N2CCN(C(=O)CSc3nc4nc(C)cc(C)n4n3)CC2)cc1 do in these assays?
Nrf2 block: -2%; ELG1 repair inh: 0%; IDH1 R132H inh: 0%; Nrf2 activator: -1%; A549 tox: 10%

Results for COC(=O)c1cc(S(=O)(=O)N2CCN(c3ccc(C)cc3C)CC2)cn1C ?
Nrf2 block: inconclusive; IDH1 R132H inh: -13%; Nrf2 activator: 0%; A549 tox: 2%

How did Cc1ccc2cc(C(c3nnnn3C3CCCC3)N(Cc3ccccc3)Cc3ccco3)c(=O)[nH]c2c1 (stereo not drawn) do in these assays?
Nrf2 block: -23%; ELG1 repair inh: 4%; IDH1 R132H inh: -7%; Nrf2 activator: 0%; A549 tox: -16%

What do the screens show for `Cn1c(=O)c2[nH]c(CSCc3ccccc3)nc2n(C)c1=O`?
Nrf2 block: inconclusive; IDH1 R132H inh: 7%; Nrf2 activator: 0%; A549 tox: -1%

What do the screens show for `CCCCCn1c(N2CCC(Cc3ccccc3)CC2)nc2c1c(=O)[nH]c(=O)n2C`?
Nrf2 block: 23µM*; IDH1 R132H inh: -11%; Nrf2 activator: -1%; A549 tox: inconclusive

How did Cc1nc(-c2cccs2)sc1C(=O)O do in these assays?
Nrf2 block: inconclusive; ELG1 repair inh: 5%; IDH1 R132H inh: 3%; Nrf2 activator: 0%; A549 tox: 4%

How did O=C(Nc1ccc(C(=O)N2CCN(c3cccc(Cl)c3)CC2)cc1)c1nsc2ccccc12 do in these assays?
IDH1 R132H inh: -8%; Nrf2 activator: 0%; A549 tox: 0%

How did CCOC(=O)c1c(Nc2cccc(C)c2)nnc(-c2ccccc2)c1-c1ccccc1 do in these assays?
Nrf2 block: 18µM*; IDH1 R132H inh: 14%; Nrf2 activator: 2%; A549 tox: -16%

How did O=c1c([N+](=O)[O-])c(N2CCOCC2)c2ccccc2n1Cc1ccccc1 do in these assays?
Nrf2 block: 6%; ELG1 repair inh: -5%; IDH1 R132H inh: -1%; Nrf2 activator: 0%; A549 tox: 14%

How did Cc1cc(Nc2cccc(Cl)c2)nc2ccc(NC(=O)Cc3ccc(Cl)cc3)cc12 do in these assays?
Nrf2 block: 23µM*; IDH1 R132H inh: -1%; Nrf2 activator: -2%; A549 tox: inconclusive

What do the screens show for `COc1ccc(-c2onc(C)c2C)cc1S(=O)(=O)N1CCc2ccccc21`?
Nrf2 block: 18µM*; IDH1 R132H inh: 11%; Nrf2 activator: 1%; A549 tox: -1%

How did CC(C)N(C(=O)[C@H]1CC(CC(=O)NCC23CC4CC(CC(C4)C2)C3)C(=O)N2CCc3c([nH]c4ccccc34)[C@]12C)C(C)C (stereo partly drawn) do in these assays?
Nrf2 block: 26µM*; ELG1 repair inh: -14%; IDH1 R132H inh: -9%; Nrf2 activator: -1%; A549 tox: inconclusive

Results for COc1ccccc1NC(=O)CN1C(=O)C2(SCC(=O)N2c2ccc(C)c(C)c2)c2ccccc21 (stereo not drawn) ?
Nrf2 block: 21µM*; IDH1 R132H inh: -2%; Nrf2 activator: 0%; A549 tox: inconclusive

Results for CCOC(=O)N1CCN(C(=O)c2ccc(NS(=O)(=O)c3ccc(C)cc3)cc2)CC1 ?
Nrf2 block: inconclusive; ELG1 repair inh: -23%; IDH1 R132H inh: 4%; Nrf2 activator: 0%; A549 tox: -7%
